Measurements: PubChem BioAssay (EPA / NIEHS)
Inconclusive results are not listed. Activity calls are given as the source filed them. How the source made its calls, unless noted: active means hit-call score of the fitted dose curve at least 0.9, where 1 is the maximum; inconclusive means response in the unintended direction; inactive means score below 0.9.

Read-out: solute carrier (SLC22A6), SLC22A6 (gene 9356)
Test: LTEA_HepaRG_SLC22A6: Life Technologies and Expression Analysis (LTEA) Assay for solute carrier (SLC22A6) using HepaRG (AID 2283653; active means hit-call score of the fitted dose curve at least 0.9, where 1 is the maximum; inactive means score below 0.9)
Details: mRNA level, 48 h; actives raise or lower the signal
In short: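 Differentiated HepaRG cells exposed 48 h in serum-free induction medium to 8 half-log concentrations, top 100 uM, in 0.5% DMSO; SLC22A6 mRNA by Fluidigm qRT-PCR normalized to ACTB, GAPDH, POLR2A, fitted bidirectionally versus DMSO.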

Row | SMILES | outcome
1 | CCCCCCCCCC[N+](C)(C)[O-] | inactive
2 | CCCCC(CC)CO (centres undefined) | inactive
3 | CCC(C)N(C)C(=O)c1cc2ccccc2c(-c2ccccc2Cl)n1 (centres undefined) | inactive
4 | Cc1occc(=O)c1O | inactive

Tested on: not listed separately
Test: Tanguay_ZF_120hpf_SWIM_legacy: (Legacy) Oregon State University Tanguay Lab 120 Hour Post-fertilization zebrafish Assay for Swim Bladder Malformation (AID 2283654);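 further: swim bladder malformation in each larva scored yes or no under brightfield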
Details: not given
In short: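 Dechorionated Tropical 5D wild-type embryos, placed singly from 6 hpf, were statically exposed at 28C to 120 hpf with 0.64% DMSO final; swim bladder malformation was scored present/absent by brightfield microscopy, gain of signal relative to DMSO controls.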

Row | SMILES | outcome
5 | CCCCCCCCCC[N+](C)(C)[O-] | inactive
6 | CCCC[C@H]1CN(CC2CCOCC2)C(=O)OC12CCN(C1(C)CCN(C(=O)c3c(C)ncnc3C)CC1)CC2 | inactive
7 | NC(=Nc1ccccc1)Nc1ccccc1 | inactive
8 | Cc1cc(Cc2ccc(N)c(C)c2)ccc1N | inactive
9 | Cc1ccc(-c2cc(C(F)(F)F)nn2-c2ccc(S(N)(=O)=O)cc2)cc1 | inactive
10 | O=C(NS(=O)(=O)/C=C/c1cccs1)c1ccc(F)cc1Br | inactive
11 | CC(=O)OC1CC(C)OC(C)O1 (centres undefined) | inactive
12 | Cc1cc(SC2=C(O)C[C@@](CCc3ccc(N)cc3)(C(C)C)OC2=O)c(C(C)(C)C)cc1CO | inactive
13 | O=[Si]=O | inactive
14 | O=C(Oc1ccccc1)c1cccc(C(=O)Oc2ccccc2)c1 | inactive
15 | O=C1CCCCC1 | inactive
16 | CN(C)C(=O)NC1(c2ccccc2)CCN(CCC[C@]2(c3ccc(Cl)c(Cl)c3)CCCN(C(=O)c3ccccc3)C2)CC1 | inactive
17 | Cc1occc(=O)c1O | inactive
18 | CCCCCCCCCCCCCCCCO | inactive
19 | CC(=O)OCC(COC(C)=O)OC(C)=O | inactive
